# Source: PubChem BioAssay
# PostGolgi yeast: growth inhibition of a yeast mutant, post-Golgi transport screen; post-Golgi transport phenotypic cell assay; inhibition, % at 10 µM; 0.9% of 98,000 active; AID 739;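 also: yeast cells grown in 1536-well plates; yeast grown about 18 h at 30C before absorbance read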
# CYP2C19 inhib: human CYP2C19 inhibition; 21% of 96,000 active; CYP2C19 Supersomes, luciferin-H EGE luminescence, 30 min; inhibition, % at 5 µM;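 active = CYP2C19 inhibition above a set limit at 5 µM in the primary screen, cut at about 50% in these data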;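 also: plate controls were negative control wells for no effect and 2.5 mM tranylcypromine positive control for full effect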
# Target sequence (P33261 whole entry, looked up): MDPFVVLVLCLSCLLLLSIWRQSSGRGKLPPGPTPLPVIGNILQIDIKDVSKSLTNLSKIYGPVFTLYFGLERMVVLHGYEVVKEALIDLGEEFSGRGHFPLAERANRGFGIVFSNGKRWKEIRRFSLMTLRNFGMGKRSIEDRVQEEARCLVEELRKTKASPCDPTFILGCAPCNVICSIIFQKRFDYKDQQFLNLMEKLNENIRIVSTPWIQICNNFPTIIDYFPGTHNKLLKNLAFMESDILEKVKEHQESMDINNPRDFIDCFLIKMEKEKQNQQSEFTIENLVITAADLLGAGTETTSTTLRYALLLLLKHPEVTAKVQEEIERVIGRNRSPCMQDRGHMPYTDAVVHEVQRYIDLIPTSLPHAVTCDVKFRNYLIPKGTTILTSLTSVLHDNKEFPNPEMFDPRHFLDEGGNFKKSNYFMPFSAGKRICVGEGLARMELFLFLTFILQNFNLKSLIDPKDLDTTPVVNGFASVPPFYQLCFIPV
# CYP2C9 act: CYP2C9 (human) activation | activation factor at 5 µM | 1.4% of 96,000 active | P11712 | recombinant CYP2C9, luciferin-H conversion, luminescence; stronger effect = higher value; factor 1 = untreated enzyme, 0 = blocked;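 active = activation factor of 2 or more for CYP2C9 at a 5 µM dose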;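 also: 0 = sulfaphenazole-blocked wells and 1 = vehicle-only wells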
# PostGolgi ctrl: yeast control strain growth, post-Golgi counter-screen. 5% of 98,000 active. inhibition, % at 10 µM. AID 738. efflux-deficient yeast background strain, growth absorbance A615, 16 h
# CYP2C9 inh: human CYP2C9 inhibition; CYP2C9 Supersomes, luciferin-H conversion, luminescence; inhibition, % at 5 µM; 20% of 96,000 active;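 active = blocking of liver enzyme CYP2C9 beyond about 50% at 5 µM, limit read from the data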
# CYP2C19 activ: increases human CYP2C19 enzyme activity; 96,000 tested, under 10 active; recombinant CYP2C19, luciferin-H EGE luminescence; stronger effect = higher value; 0 = fully inhibited enzyme, 1 = untreated enzyme; P33261; activation factor at 5 µM;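 active = activation factor of at least 2 at 5 µM in the primary screen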;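 also: 0 = wells with 2.5 mM tranylcypromine and 1 = vehicle-only wells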
# * marks the source's active call; other numbers are inactive results; . = no result given. An excerpt weighted towards active compounds, which were near 32% of everything screened. Rule as the data show it, unless noted: active = inhibition above about 30%; inactive = the rest.
SMILES,PostGolgi yeast,CYP2C19 inhib,CYP2C9 act,PostGolgi ctrl,CYP2C9 inh,CYP2C19 activ
CCOc1ccccc1NC(=O)CCSc1nc2n[nH]c(C)c2c(=N)n1-c1ccccc1Cl,-8,71*,0.2,14,77*,0.3
CCOC(=O)COc1ccc(S(=O)(=O)NCc2cccnc2)cc1,4,-1,0.9,6,5,1
CCn1nnc(NC(=O)c2ccccc2Br)n1,2,2,1,7,4,1
COc1ccccc1N1CCN(C(=O)c2ccc(CS(=O)(=O)c3ccccc3OC)o2)CC1,-3,35,0.2,10,79*,0.7
Cc1ccc(-c2cc(C(=O)N3CCCc4ccccc43)c3ccccc3n2)cc1,1,71*,0.1,29,93*,0.3
CCOC(=O)C1CCN(S(=O)(=O)c2c(C)n(C)c(=O)n(C)c2=O)CC1,2,2,1.1,-1,-7,1
Cn1cnnc1SCc1nc(N)nc(Nc2ccccc2)n1,-7,-7,1.1,6,-6,1.1
O=C(CSc1ncn[nH]1)NCCc1ccccc1,0,27,0.9,-3,7,0.7
CCOC(=O)c1[nH]c(C)c(C(=O)NCCCOC(C)C)c1C,-10,-11,1.1,3,-11,1.1
CC(C)(C)NC(=O)CN(C(=O)Cn1nnc(-c2ccccc2F)n1)c1cccc2c1CCCC2,12,57*,0.1,-2,88*,0.4
Cc1ccc(N(CC(=O)NCc2ccncc2)S(C)(=O)=O)cc1Cl,3,99*,0.1,16,89*,0
Oc1ccc(NCc2ccccc2OCc2ccccc2F)cc1,0,52*,0.5,9,47,0.5
COc1ccc(N(C)S(=O)(=O)c2cccc(C(=O)Nc3ccc(-n4cnnn4)cc3)c2)cc1,7,70*,0.2,7,85*,0.3
Cc1ccc(S(=O)(=O)NCCOC(=O)Nc2sc(=S)n(C)c2C)cc1,6,73*,1,4,-3,0.3
O=S(=O)(c1ccccc1)N(C1=NCCS1)S(=O)(=O)c1ccccc1,11,20,1.2,10,-17,0.8
CCCCN(CC)C(=O)c1cc2cc3ccc(OC)cc3nc2o1,-5,28,0.9,24,10,0.7
CCOC(=O)C1CCCN(C(=O)COc2ccccc2O)C1 (stereo not drawn),2,35,0.8,6,16,0.7
C=CCOC(=O)C1=C(C)NC(SCC(=O)N(CC)CC)=C(C#N)C1c1ccccc1 (stereo not drawn),0,97*,0.1,17,90*,0
COc1cc(NC(=O)c2ccc(COc3ccccc3Br)o2)cc(OC)c1OC,1,31,0.6,19,41,0.7
O=C1c2ccccc2C(=O)N1c1ccc(S(=O)(=O)N2CCN(c3ccccc3)CC2)cc1,3,6,0.9,-5,15,0.9
COc1ccccc1Nc1nnc(SCC(=O)N2CCCC2)s1,-2,6,1.6,0,-64,0.9
CCCOc1ccc2oc(=O)c3c(c2c1)CCCN3C(=O)CN1CCN(c2ncccn2)CC1,.,63*,0.3,.,65*,0.4
Cc1noc(NS(=O)(=O)c2ccc(NC(=O)CS(=O)(=O)c3ccccc3)cc2)c1C,0,-8,0.5,21,54*,1.1
COc1cccc(NC2c3ccccc3C(=O)N2Cc2ccco2)c1 (stereo not drawn),-4,41,0.4,9,57*,0.6
Cc1ccc(-c2nnn(CC(=O)Nc3ccc4nn(-c5ccccc5)nc4c3)n2)o1,-6,3,1,5,4,1
SMILES,PostGolgi yeast,CYP2C19 inhib,CYP2C9 act,PostGolgi ctrl,CYP2C9 inh,CYP2C19 activ
Cc1nn(CC(=O)NCCCN2CCOCC2)c(C)c1[N+](=O)[O-],14,6,0.9,6,12,0.9
CCOC(=O)c1sc2nc(CC(=O)OC)nc(NCc3ccco3)c2c1C,-13,61*,0.2,0,84*,0.4
COc1ccc(C(=O)Cn2c(C(=O)/C=C/c3ccccc3)nc3ccccc32)cc1,-9,-20,0.9,-3,9,1.2
CC(=O)Nc1ccc(NC(=O)CSc2ccc(C)cc2)cc1,2,70*,0.2,1,81*,0.3
COc1ccc(C2CC(C(F)(F)F)n3ncc(C(=O)NCc4cccnc4)c3N2)cc1OC (stereo not drawn),-6,20,0.5,8,52*,0.8
CCN(CCCNC(=O)CCNC(=O)Cn1cnc2ccccc2c1=O)c1ccccc1,1,1,0.6,0,40,1
COc1ccc2[nH]c(=O)c(CN(C(=O)c3ccncc3)C(C)C)cc2c1,-4,29,0.5,10,50*,0.7
